The record followed here is PubChem BioAssay (EPA / NIEHS).

What all share (conditions): mRNA level, 48 h; actives raise or lower the signal
Read-out in assay [1]: Tumor necrosis factor receptor superfamily member 6 (Homo sapiens) (UniProt P25445)
Nature of the assay: LTEA_HepaRG_FAS: Life Technologies and Expression Analysis (LTEA) Assay for Fas cell surface death receptor (FAS) using HepaRG (AID 2283447). A digest of the protocol:
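Differentiated human HepaRG cells, pre-cultured 48 h, were exposed in duplicate for 48 h to 8-point half-log concentrations (top 100 uM, 0.5% DMSO) in serum-free induction medium; FAS mRNA measured by qRT-PCR, normalized to ACTB/GAPDH/POLR2A, bidirectional fit versus DMSO.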

Read-out in assay [2]: Fatty acid synthase (Homo sapiens) (UniProt P49327)
Nature of the assay: LTEA_HepaRG_FASN: Life Technologies and Expression Analysis (LTEA) Assay for Fatty Acid Synthase (FASN) using HepaRG (AID 2283448). A digest of the protocol:
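Transcript-level assay: HepaRG liver cells are treated for 48 h across an eight-point range topping at 100 uM, and FASN mRNA, normalized to three housekeeping genes, is compared with DMSO controls in both directions.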

Read-out in assay [3]: Cyclin D2 (CCND2), CCND2 (gene 894)
Kind of assay: LTEA_HepaRG_CCND2: Life Technologies and Expression Analysis (LTEA) Assay for Cyclin D2 (CCND2) using HepaRG (AID 2283449).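 Also: CCND2 transcript measured by TaqMan qRT-PCR and normalised to three housekeeping genes.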 A digest of the protocol: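 Differentiated human HepaRG cells were exposed for 48 h in serum-free induction medium to eight half-log concentrations topping at 100 uM (0.5% DMSO vehicle). CCND2 mRNA was quantified by TaqMan qRT-PCR, normalised to ACTB, GAPDH and POLR2A, and fitted bidirectionally against DMSO.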

Read-out in assay [4]: Cyclin Dependent Kinase Inhibitor 1A (CDKN1A), CDKN1A (gene 1026)
Nature of the assay: LTEA_HepaRG_CDKN1A: Life Technologies and Expression Analysis (LTEA) Assay for Cyclin Dependent Kinase Inhibitor 1A (CDKN1A) using HepaRG (AID 2283450). A digest of the protocol: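 HepaRG, 48 h dosing, 8-pt half-log series from 100 uM top, 0.5% DMSO vehicle, duplicates. Readout: TaqMan qRT-PCR of CDKN1A transcript, housekeeping-normalized (ACTB, GAPDH, POLR2A). Up/down curve fit relative to DMSO.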

Read-out in assay [5]: Cyclin D1 (CCND1), CCND1 (gene 595)
Nature of the assay: LTEA_HepaRG_CCND1: Life Technologies and Expression Analysis (LTEA) Assay for Cyclin D1 (CCND1) using HepaRG (AID 2283451). A digest of the protocol:
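qRT-PCR (Fluidigm 96.96 array) read-out of transcript level, housekeeping-normalized (ACTB/GAPDH/POLR2A). HepaRG cells, 48 h chemical exposure, 8-point half-log series from 100 uM, 0.5% DMSO vehicle; gain or loss relative to DMSO baseline.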

Read-out in assay [6]: catalase (CAT), CAT (gene 847)
Nature of the assay: LTEA_HepaRG_CAT: Life Technologies and Expression Analysis (LTEA) Assay for catalase (CAT) using HepaRG (AID 2283452). A digest of the protocol:
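Differentiated HepaRG cells in serum-free induction medium were dosed 48 h in duplicate, eight half-log concentrations from 100 uM in 0.5% DMSO. Transcript measured by TaqMan qRT-PCR, normalised to ACTB/GAPDH/POLR2A, fitted bidirectionally against DMSO.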

Read-out in assay [7]: flavin-containing dimethylaniline monooxygenases 3 (FMO3), FMO3 (gene 2328)
Nature of the assay: LTEA_HepaRG_FMO3: Life Technologies and Expression Analysis (LTEA) Assay for flavin-containing dimethylaniline monooxygenases 3 (FMO3) using HepaRG (AID 2283453). A digest of the protocol:
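HepaRG, 48 h exposure, 8-pt half-log series from 100 uM, 0.5% DMSO vehicle, duplicates; FMO3 transcript by Fluidigm TaqMan qRT-PCR, housekeeping-normalized; gain/loss fit vs DMSO.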

Read-out in assay [8]: Cytochrome P450 (CYP1A1), CYP1A1 (gene 1543)
Kind of assay: LTEA_HepaRG_CYP1A1: Life Technologies and Expression Analysis (LTEA) Assay for Cytochrome P450 (CYP1A1) using HepaRG (AID 2283454). A digest of the protocol:
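qRT-PCR read-out: CYP1A1 transcript normalized to three housekeeping genes, fitted bidirectionally against 0.5% DMSO vehicle baseline. Human HepaRG cells, 48 h chemical exposure, 8-point half-log series topping at 100 uM.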

Read-out in assay [9]: CFLAR gene, CFLAR (gene 8837)
Nature of the assay: LTEA_HepaRG_CFLAR: Life Technologies and Expression Analysis (LTEA) Assay for CFLAR gene using HepaRG (AID 2283455). A digest of the protocol: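 HepaRG cells were plated for 48 h, switched to serum-free induction medium, then exposed in duplicate for 48 h to 8 concentrations (top 100 uM, half-log steps, 0.5% DMSO). CFLAR mRNA was measured by qRT-PCR, normalized to ACTB, GAPDH and POLR2A.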

Read-out in assay [10]: Forkhead box O1 (FOXO1), FOXO1 (gene 2308)
Nature of the assay: LTEA_HepaRG_FOXO1: Life Technologies and Expression Analysis (LTEA) Assay for Forkhead box O1 (FOXO1) using HepaRG (AID 2283456). A digest of the protocol:
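Differentiated human HepaRG cells in serum-free induction medium were exposed in duplicate for 48 h to eight half-log concentrations (top 100 uM, 0.5% DMSO). FOXO1 mRNA was measured by TaqMan qRT-PCR, normalised to ACTB, GAPDH and POLR2A, and fitted bidirectionally against DMSO.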

Read-out in assay [11]: growth arrest and DNA damage 45 (GADD45A), GADD45A (gene 1647)
Nature of the assay: LTEA_HepaRG_GADD45A: Life Technologies and Expression Analysis (LTEA) Assay for growth arrest and DNA damage 45 (GADD45A) using HepaRG (AID 2283458). A digest of the protocol: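 Human HepaRG liver cells are treated in duplicate for 48 h with chemicals in 0.5% DMSO, highest concentration 100 uM. Expression is read by qRT-PCR and analyzed in both directions against vehicle.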

Read-out in assay [12]: Forkhead box O3 (FOXO3), FOXO3 (gene 2309)
Nature of the assay: LTEA_HepaRG_FOXO3: Life Technologies and Expression Analysis (LTEA) Assay for Forkhead box O3 (FOXO3) using HepaRG (AID 2283459). A digest of the protocol: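 Differentiated human HepaRG cells in serum-free induction medium were exposed in duplicate for 48 h to eight half-log concentrations up to 100 uM in 0.5% DMSO. FOXO3 mRNA was quantified by qRT-PCR, normalized to ACTB, GAPDH and POLR2A, with bidirectional fitting versus DMSO.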

Read-out in assay [13]: ABC Transporter (ABCB1), ABCB1 (gene 5243)
Nature of the assay: LTEA_HepaRG_ABCB1: Life Technologies and Expression Analysis (LTEA) Assay for ABC Transporter (ABCB1) using HepaRG (AID 2283460). A digest of the protocol:
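Differentiated human HepaRG cells, plated 48 h then switched to serum-free induction medium, were exposed in duplicate to eight half-log concentrations up to 100 uM in 0.5% DMSO for 48 h. ABCB1 mRNA was measured by TaqMan qRT-PCR, normalized to ACTB/GAPDH/POLR2A.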

Read-out in assay [14]: growth arrest and DNA damage 45 (GADD45B), GADD45B (gene 4616)
Nature of the assay: LTEA_HepaRG_GADD45B: Life Technologies and Expression Analysis (LTEA) Assay for growth arrest and DNA damage 45 (GADD45B) using HepaRG (AID 2283461). A digest of the protocol:
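qRT-PCR read-out (Fluidigm TaqMan, housekeeping-normalized) of mRNA change in human HepaRG cells after 48 h chemical exposure; 8-point curve, top 100 uM, half-log steps, 0.5% DMSO vehicle; gain or loss fitted relative to DMSO baseline.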

Read-out in assay [15]: ABC Transporter (ABCC3), ABCC3 (gene 8714)
Nature of the assay: LTEA_HepaRG_ABCC3: Life Technologies and Expression Analysis (LTEA) Assay for ABC Transporter (ABCC3) using HepaRG (AID 2283462). A digest of the protocol:
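qRT-PCR read-out of ABCC3 transcript, normalized to three housekeeping genes (ACTB, GAPDH, POLR2A), after 48 h chemical exposure of human HepaRG cells. Eight half-log concentrations, highest 100 uM, in 0.5% DMSO; gain or loss fitted relative to DMSO baseline.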

Read-out in assay [16]: Broad substrate specificity ATP-binding cassette transporter ABCG2 (Homo sapiens) (UniProt Q9UNQ0)
Kind of assay: LTEA_HepaRG_ABCG2: Life Technologies and Expression Analysis (LTEA) Assay for ABC Transporter (ABCG2) using HepaRG (AID 2283465). A digest of the protocol: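 Differentiated HepaRG cells in serum-free induction medium were exposed for 48 h, in duplicate, to eight half-log concentrations up to 100 uM in 0.5% DMSO. ABCG2 mRNA was measured by TaqMan qRT-PCR, normalized to ACTB, GAPDH and POLR2A, and fitted bidirectionally versus DMSO.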

Read-out in assay [17]: ATP-citrate lyase (ACLY), ACLY (gene 47)
Nature of the assay: LTEA_HepaRG_ACLY: Life Technologies and Expression Analysis (LTEA) Assay for ATP-citrate lyase (ACLY) using HepaRG (AID 2283466). A digest of the protocol:
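Differentiated human HepaRG cells in serum-free induction medium exposed 48 h, in duplicate, to eight half-log concentrations from 100 uM top in 0.5% DMSO; ACLY mRNA measured by qRT-PCR, normalized to ACTB, GAPDH, POLR2A, fitted bidirectionally versus DMSO.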

Read-out in assay [18]: ABC Transporter (ABCC2), ABCC2 (gene 1244)
Nature of the assay: LTEA_HepaRG_ABCC2: Life Technologies and Expression Analysis (LTEA) Assay for ABC Transporter (ABCC2) using HepaRG (AID 2283464). A digest of the protocol:
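qRT-PCR (TaqMan, Fluidigm array) read-out of ABCC2 mRNA, normalized to three housekeeping genes. Differentiated HepaRG cells were treated 48 h in serum-free induction medium with 8-point half-log series from 100 uM in 0.5% DMSO; curves fitted bidirectionally relative to DMSO.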

Read-out in assay [19]: ABC Transporter (ABCB11), ABCB11 (gene 8647)
Kind of assay: LTEA_HepaRG_ABCB11: Life Technologies and Expression Analysis (LTEA) Assay for ABC Transporter (ABCB11) using HepaRG (AID 2283463). A digest of the protocol:
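Differentiated human HepaRG cells were exposed for 48 h in serum-free induction medium to eight half-log concentrations up to 100 uM in 0.5% DMSO. ABCB11 mRNA was quantified by qRT-PCR, normalized to ACTB, GAPDH and POLR2A, and fitted bidirectionally versus DMSO.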

Activity calls are given as the source filed them. The calls were made as follows: active = hit-call score of the fitted dose curve at least 0.9, where 1 is the maximum; inactive = score below 0.9.

Chain of Broad substrate specificity ATP-binding cassette transporter ABCG2 (Homo sapiens) (Q9UNQ0 whole entry, looked up): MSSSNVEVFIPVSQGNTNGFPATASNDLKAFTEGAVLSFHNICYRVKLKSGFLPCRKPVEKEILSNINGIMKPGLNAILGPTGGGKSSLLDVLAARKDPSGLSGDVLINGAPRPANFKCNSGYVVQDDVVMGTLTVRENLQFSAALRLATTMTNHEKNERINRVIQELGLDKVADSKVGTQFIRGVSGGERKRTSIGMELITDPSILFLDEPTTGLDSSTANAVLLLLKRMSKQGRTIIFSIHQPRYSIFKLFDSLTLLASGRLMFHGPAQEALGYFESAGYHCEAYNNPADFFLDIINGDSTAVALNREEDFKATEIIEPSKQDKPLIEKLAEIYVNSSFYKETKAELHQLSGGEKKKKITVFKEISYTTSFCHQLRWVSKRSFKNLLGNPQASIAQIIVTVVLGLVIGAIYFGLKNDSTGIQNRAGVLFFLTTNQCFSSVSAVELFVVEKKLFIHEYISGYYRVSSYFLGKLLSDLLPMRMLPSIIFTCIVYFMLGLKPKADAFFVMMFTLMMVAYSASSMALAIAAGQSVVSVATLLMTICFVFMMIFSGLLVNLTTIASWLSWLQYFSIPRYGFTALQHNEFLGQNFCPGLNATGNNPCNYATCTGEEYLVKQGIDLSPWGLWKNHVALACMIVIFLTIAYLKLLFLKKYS
Chain of Fatty acid synthase (Homo sapiens) (P49327 whole entry, looked up): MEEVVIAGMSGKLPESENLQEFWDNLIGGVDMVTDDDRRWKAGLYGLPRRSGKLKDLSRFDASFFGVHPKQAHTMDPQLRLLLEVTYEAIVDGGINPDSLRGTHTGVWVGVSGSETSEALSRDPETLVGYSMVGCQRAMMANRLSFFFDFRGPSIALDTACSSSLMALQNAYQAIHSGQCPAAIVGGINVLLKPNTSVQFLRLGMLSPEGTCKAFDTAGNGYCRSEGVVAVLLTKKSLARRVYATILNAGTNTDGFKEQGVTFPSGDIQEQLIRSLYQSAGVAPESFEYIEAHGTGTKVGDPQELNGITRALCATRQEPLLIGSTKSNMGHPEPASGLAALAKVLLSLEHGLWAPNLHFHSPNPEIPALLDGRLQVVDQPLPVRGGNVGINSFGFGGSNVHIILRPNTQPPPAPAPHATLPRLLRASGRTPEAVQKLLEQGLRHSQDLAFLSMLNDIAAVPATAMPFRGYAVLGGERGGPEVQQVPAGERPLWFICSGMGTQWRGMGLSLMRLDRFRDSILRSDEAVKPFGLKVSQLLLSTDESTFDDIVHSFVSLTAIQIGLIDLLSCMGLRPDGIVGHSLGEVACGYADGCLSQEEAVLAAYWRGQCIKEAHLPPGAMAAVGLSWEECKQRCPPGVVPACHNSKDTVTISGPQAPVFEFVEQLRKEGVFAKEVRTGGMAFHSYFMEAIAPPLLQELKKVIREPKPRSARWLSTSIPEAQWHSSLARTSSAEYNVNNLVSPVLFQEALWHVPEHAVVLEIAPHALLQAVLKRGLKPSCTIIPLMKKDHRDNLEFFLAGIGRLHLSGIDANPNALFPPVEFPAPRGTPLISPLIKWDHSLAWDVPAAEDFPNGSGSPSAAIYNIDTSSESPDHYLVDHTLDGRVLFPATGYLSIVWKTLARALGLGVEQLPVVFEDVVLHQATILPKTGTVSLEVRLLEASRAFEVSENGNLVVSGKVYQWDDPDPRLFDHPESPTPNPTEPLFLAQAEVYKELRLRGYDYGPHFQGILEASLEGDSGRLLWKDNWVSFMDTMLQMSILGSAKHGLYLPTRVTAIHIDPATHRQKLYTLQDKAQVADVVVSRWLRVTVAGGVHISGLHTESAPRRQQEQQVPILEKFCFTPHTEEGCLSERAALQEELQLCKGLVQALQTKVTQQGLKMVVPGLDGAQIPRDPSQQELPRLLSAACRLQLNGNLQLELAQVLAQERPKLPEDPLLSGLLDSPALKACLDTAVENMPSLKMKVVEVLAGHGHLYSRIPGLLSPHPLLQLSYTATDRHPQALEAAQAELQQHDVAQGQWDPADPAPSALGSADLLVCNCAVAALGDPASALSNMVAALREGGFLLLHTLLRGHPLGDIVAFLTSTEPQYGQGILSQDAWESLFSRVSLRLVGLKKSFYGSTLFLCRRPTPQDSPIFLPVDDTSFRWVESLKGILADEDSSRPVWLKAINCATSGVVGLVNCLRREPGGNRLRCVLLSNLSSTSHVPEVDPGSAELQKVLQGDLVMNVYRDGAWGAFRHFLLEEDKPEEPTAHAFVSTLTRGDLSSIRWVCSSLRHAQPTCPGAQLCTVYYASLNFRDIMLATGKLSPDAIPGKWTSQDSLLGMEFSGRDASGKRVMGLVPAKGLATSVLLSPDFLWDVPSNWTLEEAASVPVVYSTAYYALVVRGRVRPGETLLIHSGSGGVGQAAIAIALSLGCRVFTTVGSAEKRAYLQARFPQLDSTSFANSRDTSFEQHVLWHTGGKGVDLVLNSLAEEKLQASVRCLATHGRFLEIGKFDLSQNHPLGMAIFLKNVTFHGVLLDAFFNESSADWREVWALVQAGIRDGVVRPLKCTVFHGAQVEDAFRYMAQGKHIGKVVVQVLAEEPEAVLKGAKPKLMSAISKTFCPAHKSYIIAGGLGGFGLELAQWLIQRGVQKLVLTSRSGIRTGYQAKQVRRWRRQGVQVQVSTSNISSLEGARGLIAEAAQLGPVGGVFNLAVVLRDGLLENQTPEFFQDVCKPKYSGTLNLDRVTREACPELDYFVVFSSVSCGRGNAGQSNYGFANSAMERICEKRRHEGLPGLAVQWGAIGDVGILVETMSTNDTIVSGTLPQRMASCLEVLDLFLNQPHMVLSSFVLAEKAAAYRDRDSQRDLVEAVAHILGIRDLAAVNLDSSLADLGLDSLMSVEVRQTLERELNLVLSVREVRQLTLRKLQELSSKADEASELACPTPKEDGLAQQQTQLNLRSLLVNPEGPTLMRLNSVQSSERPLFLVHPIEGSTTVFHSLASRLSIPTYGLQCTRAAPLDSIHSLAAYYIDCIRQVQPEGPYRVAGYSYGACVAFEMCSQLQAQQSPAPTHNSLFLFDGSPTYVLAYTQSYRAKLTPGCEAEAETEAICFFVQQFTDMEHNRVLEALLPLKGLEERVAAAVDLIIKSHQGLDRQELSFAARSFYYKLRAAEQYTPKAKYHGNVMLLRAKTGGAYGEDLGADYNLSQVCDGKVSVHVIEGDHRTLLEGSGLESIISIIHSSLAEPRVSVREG

As to `CCCCCC(=O)O`, the compound was called inactive in assay [1], in [2], in assay [3], in [4], in assay [5] and in assay [6]. For the same compound, the compound was called inactive in [7], in assay [9], in assay [10], in [11], in assay [12] and in assay [13]. Moreover, the result in assay [14], in assay [15], in assay [16] and in assay [17] was inactive. Moreover, in assay [8], the AC50 was 70 µM (active).
Regarding `CCCCCCCCCCO`, the outcome in [1], in assay [2], in [3], in assay [4], in assay [5] and in assay [6] was inactive. Besides, the outcome in assay [7], in assay [8], in [10], in [11], in [12] and in assay [13] was inactive. The call in [14], in [15], in assay [18], in [16] and in assay [17] was inactive.
Consider `Cc1cccc([N+](=O)[O-])c1C`, for which the compound was classed as inactive in assay [1], in [2], in assay [3], in assay [4], in assay [5] and in assay [6]. The result in assay [7], in assay [8], in assay [9], in assay [10], in [11] and in [12] was inactive. Also, the result in [13], in assay [14], in assay [15], in [19], in assay [18] and in assay [16] was inactive. Moreover, the result in assay [17] was inactive.
On to `Cc1ccc(C)c(C)c1`, for which the compound was classed as inactive in assay [1], in [2], in assay [3], in [4], in assay [5] and in assay [6]. Besides, the call in [7], in [8], in [9], in [10], in assay [11] and in [12] was inactive. In addition, the compound was classed as inactive in assay [13], in assay [14], in [15], in [19], in assay [18] and in assay [16]. Further, the result in assay [17] was inactive.
Turning to `Nc1ccc(S(=O)(=O)c2ccc(N)cc2)cc1`, the outcome in assay [1], in assay [2], in assay [3], in assay [4], in assay [5] and in assay [6] was inactive. The result in assay [7], in assay [8], in assay [9], in assay [10], in assay [11] and in assay [12] was inactive. Also, the compound was classed as inactive in [13], in [14], in assay [15], in assay [18], in [16] and in assay [17].
Turning to `O=C(N[C@@H](Cc1ccccc1)[C@@H](O)C(=O)N1C[C@@H](O)[C@@H](O)C1)c1cc2cc(Cl)ccc2[nH]1`, the compound was called inactive in [1], in [2], in assay [3], in assay [5], in assay [6] and in [7]. The compound was classed as inactive in assay [9], in [10], in [11], in assay [12], in assay [14] and in assay [15]. The compound was classed as inactive in [19]. For the same compound, the half-maximal activity concentration (AC50) in assay [4] is 63.1 µM (active); in assay [8], 50 µM (active); in [13], 9.92 µM (active); in [16] it was 50 µM (active); in assay [17], 50 µM (active).
Turning to `FC(F)(F)C(F)(F)C(F)(F)C(F)(F)C(F)(F)C(F)(F)CCI`, the result in [1], in assay [2], in assay [3], in assay [4], in assay [5] and in assay [6] was inactive. In addition, the outcome in assay [7], in [8], in [10], in [11], in assay [12] and in assay [13] was inactive. Further, the compound was called inactive in [14], in assay [15], in assay [19], in [18], in assay [16] and in assay [17].

The term AC50 denotes the concentration at which the activity in the assay is half-maximal.
